This note sets out measurements from PubChem BioAssay AID2595 (National Center for Advancing Translational Sciences (NCATS), 2010).

Values joined by “and” are separate entries in the source; they are usually repeats but may differ in a detail not shown here. Equal values may be shown once. Results filed as inconclusive are left out. A number with no mark means an inactive call. Active and inactive are the calls of the source. Calls come from the whole dose curve; as a rule, active = well fitted inhibition curve with a large enough effect; inconclusive = small, poorly fitted or top-dose-only effect, or effect the other way; inactive = flat fitted curve, though single readings scatter.

Chain of Lysosomal acid glucosylceramidase (Homo sapiens) (P04062 whole entry, looked up): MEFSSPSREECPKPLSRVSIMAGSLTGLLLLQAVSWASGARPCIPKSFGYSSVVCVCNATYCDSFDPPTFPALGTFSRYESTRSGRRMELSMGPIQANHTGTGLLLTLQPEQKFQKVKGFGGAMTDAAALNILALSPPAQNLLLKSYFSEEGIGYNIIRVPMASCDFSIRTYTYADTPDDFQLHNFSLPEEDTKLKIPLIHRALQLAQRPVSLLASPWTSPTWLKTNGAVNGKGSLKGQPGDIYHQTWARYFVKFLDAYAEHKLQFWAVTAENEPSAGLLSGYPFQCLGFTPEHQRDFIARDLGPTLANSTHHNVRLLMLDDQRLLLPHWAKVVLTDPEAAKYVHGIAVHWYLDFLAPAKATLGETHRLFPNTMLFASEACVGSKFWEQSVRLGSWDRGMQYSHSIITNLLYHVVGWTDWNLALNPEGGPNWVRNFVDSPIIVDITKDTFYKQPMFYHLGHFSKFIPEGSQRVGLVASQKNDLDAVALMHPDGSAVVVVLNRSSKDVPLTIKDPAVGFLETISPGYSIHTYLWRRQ

This experiment has as its target Lysosomal acid glucosylceramidase (Homo sapiens) (UniProt P04062). The experiment is described as follows: qHTS Assay for Inhibitors and Activators of N370S glucocerebrosidase as a Potential Chaperone Treatment of Gaucher Disease: Purified Non-mutant Glucocerebrosidase. The following applies: purified wildtype GC, 4MU-beta-glucoside fluorescence, 40 min; series mostly up to 76.9 µM; activity change, negative = inhibition: at the top concentration. The source says: NIH Chemical Genomics Center [NCGC] NIH Molecular Libraries Probe Production Centers Network [MLPCN] MLPCN Grant: MH086442-01 Assay Submitter (PI): Wei Zheng Glucocerebrosidase (GC) catalyzes the hydrolysis of beta-glucocerebroside to glucose and ceramide in lysosomes. Mutations in the glucocerebrosidase gene result in Gaucher disease, an autosomal recessive lysosomal storage disorder. Many of the mutations encountered in patients with Gaucher disease are missense alterations that may cause misfolding, decreased stability and/or mistrafficking of this lysosomal protein. […] These inhibitors include iminosugar analogs and three non-iminosugar inhibitors identified from a previous HTS of 62,000 compounds with the wild type recombinant enzyme. However, the enhancement of enzyme activity by the chaperone action of an enzyme inhibitor must be balanced against the direct inhibition of the enzyme. An enzyme activator could also function as a chaperone by binding to the enzyme and helping to correct its misfolding and mistrafficking. While activators for GC have not yet been identified, they may have better therapeutic potential than inhibitors. Therefore the discovery and development of chemical activators may provide a new strategy for the chaperone therapy. We have optimized a new assay using N370S mutant GC derived from the spleen of a Gaucher patient. […] In addition, the MLPCN compound library has expanded, which increases the chance of finding new and better probes. This assay characterizes compound activity using purified wildtype enzyme instead of mutant enzyme from tissue homogenate. Compound activity differences may be due to the absence of endogenous cofactors found in tissue homogenate as well as inherent differences in enzyme stability and catalytic activity between the N370S and wildtype forms of the protein.
NCGC Assay Protocol Summary: This is a fluorogenic enzyme assay with 4-methylumbelliferyl-beta-D-glucopyranoside as the substrate and purified wildtype glucocerebrosidase as the enzyme preparation. Upon the hydrolysis of this fluorogenic substrate, the resulting product, […] which can be detected by a standard fluorescence plate reader. Data were normalized to the controls for basal activity (without enzyme) and 100% activity (with enzyme). The AC50 values were determined from concentration-response data modeled with the standard Hill equation. Assay buffer: 50 mM citric acid (titrated with potassium phosphate to pH 5.0), 100 mM potassium chloride, 10 mM sodium chloride, 1 mM magnesium chloride, 0.01% Tween-20. 1536-well assay protocol: (1) Add 2 ul/well of glucocerebrosidase enzyme solution (5 nM final) (2) Add 23 nL compounds in DMSO solution. The final titration was 0.5 nM to 58 uM. (3) Add 2 ul of substrate (1 mM final) (4) Incubate at 37C for 40 min. (5) Add 2 ul stop solution (1M NaOH and 1M Glycine mixture, pH 10) (6) Detect the assay plate in a ViewLux plate reader (PerkinElmer) with Ex=365 nm and Em=440nm. Keywords: Glucocerebrosidase, beta-glucosidase, Gaucher Disease, pharmacological chaperone, chaperone therapy, high throughput screening, glucocerebrosidase inhibitor, MLSMR, MLSCN, NIH Roadmap, qHTS and NCGC
Background: In qHTS, concentration-response curves come from the screen itself.
As to `Cc1ccc(-c2nc(N3CCN(S(=O)(=O)c4ccc(F)cc4)CC3)c3ccc(Cl)cc3n2)cc1`, the “activity change, negative = inhibition” value was -11.6%. Turning to `O=S(=O)(c1cccs1)N1CCN(c2nc(-c3cccs3)nc3ccccc23)CC1`, the Potency was 8.91 µM (active).

`O=S(=O)(c1ccccc1)N1CCN(c2nc(-c3ccc(F)cc3)nc3cc(Cl)ccc23)CC1`: the “activity change, negative = inhibition” value was -0.12%. Regarding `Cc1ccc(Cl)cc1NC(=O)c1ccccc1OCC(=O)Nc1ccc(Cl)cc1`, the “activity change, negative = inhibition” value was 15.2% [at 57.5 µM]. On to `S=C(NCCCc1cnc[nH]1)NCCCN(Cc1ccc(Cl)c(Cl)c1)c1ccc(Br)cn1`, for which the Potency was 0.708 µM (active). For the compound `COc1cccc(S(=O)(=O)N2CCN(c3nc(-c4cccs4)nc4ccccc34)CC2)c1`, the Potency was 10 µM (active). Take `O=S(=O)(c1ccc(F)cc1)N1CCN(c2nc(-c3ccc(F)cc3)nc3cc(Cl)ccc23)CC1`: the “activity change, negative = inhibition” value was 4.56%. For the compound `Cc1ccc(S(=O)(=O)N2CCN(c3nc(-c4cccs4)nc4ccccc34)CC2)cc1`, the Potency is 2 µM (active) and 10 µM (active). Regarding `c1csc(-c2nc(NCC3CCCO3)c3ccccc3n2)c1` (centres undefined), the Potency is 15.8 µM (active). On the same count and under the same terms, for `O=S(=O)(c1ccc(Cl)cc1)N1CCN(c2nc(Nc3cc(Cl)ccc3O)nc3ccccc23)CC1` the value was 1.26 µM (active); for `O=C(c1ccc2c(c1)OCCO2)N1CCN(c2nc(-c3cccs3)nc3ccccc23)CC1`, 31.6 µM (active). With `O=S(=O)(c1ccc(F)cc1)N1CCN(c2nc(-c3cccs3)nc3cc(Cl)ccc23)CC1`, the “activity change, negative = inhibition” value is 1.31%. Take `O=S(=O)(c1ccccc1Cl)N1CCN(c2nc(-c3cccs3)nc3ccccc23)CC1`: the Potency was 2.82 µM (active). As to `Cc1cc(C)cc(N(CC(=O)NC2CCCCCC2)S(=O)(=O)c2c(C)[nH]c(=O)[nH]c2=O)c1`, the Potency was 0.398 µM (active). With `O=S(=O)(c1ccc(Cl)cc1)N1CCN(c2nc(-c3cccc(Br)c3)nc3ccccc23)CC1`, the “activity change, negative = inhibition” value was -13.9%. As for `O=S(=O)(Cc1ccccc1)N1CCN(c2nc(-c3cccs3)nc3ccccc23)CC1`, the Potency is 10 µM (active). As to `O=S(=O)(c1cccc(C(F)(F)F)c1)N1CCN(c2nc(-c3cccs3)nc3cc(Cl)ccc23)CC1`, the “activity change, negative = inhibition” value is -10.7%. Regarding `O=S(=O)(c1ccc(F)cc1)N1CCN(c2nc(-c3ccccc3)nc3cc(Cl)ccc23)CC1`, the “activity change, negative = inhibition” value is -2.36%.

On to `COc1ccc(S(=O)(=O)N2CCN(c3nc(-c4cccs4)nc4ccccc34)CC2)cc1`, for which the Potency was 14.1 µM (active). In the case of `O=S(=O)(c1ccccc1C(F)(F)F)N1CCN(c2nc(-c3cccs3)nc3ccccc23)CC1`, the Potency is 4.47 µM (active). For the compound `O=S(=O)(c1ccc2c(c1)OCCO2)N1CCN(c2nc(-c3cccs3)nc3ccccc23)CC1`, the Potency is 2.51 µM (active). Regarding `O=S(=O)(c1ccc2c(c1)OCCO2)N1CCN(c2nc(-c3ccccc3)nc3ccccc23)CC1`, the Potency was 12.6 µM (active). In the case of `Cc1ccc(S(=O)(=O)N2CCN(c3nc(-c4ccc(F)cc4)nc4cc(Cl)ccc34)CC2)cc1`, the “activity change, negative = inhibition” value is -8.86%.

For `O=S(=O)(c1ccc2ccccc2c1)N1CCN(c2nc(-c3cccs3)nc3ccccc23)CC1`, the Potency was 8.91 µM (active).

Take `OCCNc1nc(-c2cccs2)nc2ccccc12`: the Potency is 17.8 µM (active). Same read-out and setting: for `O=S(=O)(c1ccc(Cl)cc1)N1CCN(c2nc(-c3cccs3)nc3ccccc23)CC1` the value was 2.51 µM (active) and 6.31 µM (active). Regarding `O=S(=O)(c1cccc2ccccc12)N1CCN(c2nc(-c3cccs3)nc3ccccc23)CC1`, the Potency is 14.1 µM (active). Regarding `CC(C)C(C)NC(=O)CSc1nc2scc(-c3ccco3)c2c(=O)n1-c1ccccc1` (centres undefined), the “activity change, negative = inhibition” value is -7.04% [at 57.5 µM]. With `CC(C)(C)C(=O)OCCNc1nc(-c2ccccc2)nc2ccccc12`, the Potency is 0.708 µM (active). Consider `O=S(=O)(c1ccc(Cl)cc1)N1CCN(c2nc(-c3ccc(Cl)cc3)nc3ccccc23)CC1`, for which the “activity change, negative = inhibition” value was -17.5%. For `O=S(=O)(c1ccc(Cl)cc1)N1CCN(c2nc(-c3ccc(F)cc3)nc3cc(Cl)ccc23)CC1`, the “activity change, negative = inhibition” value was -7.55%. Consider `NS(=O)(=O)c1ccc(S(=O)(=O)N2CCN(c3nc(-c4cccs4)nc4ccccc34)CC2)cc1`, for which the Potency is 15.8 µM (active). In the case of `O=S(=O)(c1ccc(F)cc1)N1CCN(c2nc(-c3cccc(Br)c3)nc3ccccc23)CC1`, the “activity change, negative = inhibition” value was -16.4%. As for `COc1ccc(-c2nc(N3CCN(S(=O)(=O)c4ccc(F)cc4)CC3)c3ccccc3n2)cc1`, the “activity change, negative = inhibition” value was -25.8%.
